The text below walks through data of publication PMC4552634, “A New Set of Chemical Starting Points with Plasmodium falciparum Transmission-Blocking Potential for Antimalarial Drug Discovery” (PLoS ONE, 2015).

The subject of this experiment is P. falciparum stage V gametocytes. Details: BacTiter-Glo ATP luminescence viability of purified stage V gametocytes in 384-well plates, per cent inhibition versus DMSO. Particulars: 48 h, 5 µM, inhibitor.

Where two headings read alike, the source gives them in different places. In all, about 13,000 compounds went through this assay and about 3,200 (25%) showed an effect of 50% or more. The list shows a part of the results.

For `CCCNCc1ccc(-c2ccc(CNC3Cc4ccccc4C3)cc2)nc1` [TCMDC-141616], the % Inhibition – broadly, the change of the read-out against control, counted positive when it falls – is reported as 6.713%.

On to `O=C(Nc1cc(C(F)(F)F)cc(C(F)(F)F)c1)NC(CCCN1CCC2(CC1)OCc1ccccc12)c1ccc(Cl)c(Cl)c1` (stereo not drawn) [TCMDC-141899], for which the “% Inhibition” value is -60.02%.

In the case of `COc1ccc2nccc([C@@H](O)CN3CCC(NC(=O)/C=C/c4ccc(F)c5ccccc45)CC3)c2c1` [TCMDC-141105], the “% Inhibition” value was -9.775%.

Take `O=C(Nc1ccc(Cl)cc1F)N[C@H]1CCN(CCCCCNC(=O)C2CC2c2ccc(Cl)c(Cl)c2)C1` (stereo partly drawn) [TCMDC-136269]: the “% Inhibition” value is reported as 0.8246%.

`CC1(C)N=C(N)N=C(N)N1OCCCCOc1ccc(Cl)cc1C1CCCCC1` [TCMDC-131659]: the “% Inhibition” value was found to be 106.8%.

In the case of `COc1cccc(CNc2ncc(-c3ccsc3)c(-c3nccs3)n2)c1` [TCMDC-125375], the “% Inhibition” value is given as 51.63%.

Take `S=C(Nc1cccc(Cl)c1)NC1CCN(c2ccnc3cc(Cl)ccc23)C1` (stereo not drawn) [TCMDC-133400]: the “% Inhibition” value is given as 41.6%.

As for `CCn1c(-c2nonc2N)nc2cnc(Oc3cccc(NC(=O)c4ccc(OCCCN5CCCCC5)cc4)c3)cc21` [TCMDC-135764], the “% Inhibition” value is recorded as -4.348%.

As to `N#Cc1ccc2c(c1)CCN(CCC1CCC(NC(=O)/C=C/c3ccc4[nH]ccc4c3)CC1)CC2` (stereo not drawn) [TCMDC-139666], the “% Inhibition” value turned out to be 5.34%.

For `COc1cc2c(cc1OCCN1CCC(N3CCCCC3)CC1)N(C(=O)/C=C/c1ccccc1OC(F)(F)F)CC2` [TCMDC-141018], the “% Inhibition” value is recorded as 57.17%.

Consider `CCCCCCCCN1CCCN(C(=O)c2cccc(NC(=O)Nc3ccc4ccccc4c3)c2)CC1` [TCMDC-141690], for which the “% Inhibition” value is on record as -11.26%.

As for `Cc1cc(N[C@@H](Cc2ccccc2)C(=O)NCCc2ccccc2)nc(NCCc2cccs2)n1` [TCMDC-134874], the “% Inhibition” value is listed as 14.35%.

Regarding `O=C(Nc1ccc2oc(-c3ccc(Cl)cc3Cl)nc2c1)c1ccc([N+](=O)[O-])o1` [TCMDC-123753], the “% Inhibition” value is 49.41%.

As for `COc1ccccc1CCNc1nccc(N[C@@H](Cc2ccccc2)C(=O)NCc2cccs2)n1` [TCMDC-134745], the “% Inhibition” value is given as 80.93%.

As to `CCCCCCCN1CCC(NC(=O)Nc2ccnc3ccc(OC)cc23)C(C(=O)OCC)C1.O=C(O)C(=O)O` (stereo not drawn) [TCMDC-139929], the “% Inhibition” value worked out at -3.335%.

`O=C(O)C(F)(F)F.c1ccc(CCNCc2ccc(-c3cccc(-c4nc5ccccc5[nH]4)c3)cc2)nc1` [TCMDC-132537]: the “% Inhibition” value worked out at 93.06%.

Take `O=C(Nc1ccc(-c2nc3ccccc3[nH]2)cc1)C1CCCN(CC2CC2)C1` (stereo not drawn) [TCMDC-124656]: the “% Inhibition” value was -0.844%.

In the case of `Cc1[nH]nc2cc(Nc3ccnc(Nc4ccc(CN5CCOCC5)cc4)n3)ccc12` [TCMDC-138633], the “% Inhibition” value is on record as 14.24%.

Consider `Cc1ccc(/C=C/C(=O)NC2CCC(CN3CCC(c4c[nH]c5ccccc45)CC3)CC2)cc1C` (stereo not drawn) [TCMDC-139769], for which the “% Inhibition” value (% Inhibition) is 39.49%.

In the case of `CCOc1ccc2nccc([C@@H](O)[C@@H]3C[C@@H]4CCN3C[C@@H]4CC)c2c1` [TCMDC-123483], the “% Inhibition” value (% Inhibition) was -64.91%.

As for `Cn1cncc1C(=O)Nc1ccc(-c2ccc(-c3nc4ccc(C(F)(F)F)cc4[nH]3)cc2)cc1` [TCMDC-137065], the “% Inhibition” value is reported as -63.66%.

Regarding `Cc1cc(OCCCN2CCC(NC(=O)c3ccc(Br)cc3)C2)c2ccccc2n1` (stereo not drawn) [TCMDC-136284], the “% Inhibition” value worked out at 3.225%.

For the compound `CO/C(=C\C=C\c1cc2cc(Cl)c(Cl)cc2[nH]1)C(=O)NCCCCN1CCN(c2ccccc2OC)CC1` [TCMDC-139178], the “% Inhibition” value was -64.2%.

In the case of `CCN(CC)S(=O)(=O)c1cc(-c2ccc(=O)n(CC(=O)c3ccc(C)cc3)n2)ccc1C` [TCMDC-124707], the “% Inhibition” value turned out to be -20.12%.

Regarding `O=C(Nc1ccc(N2CCCCC2)c(Cl)c1)c1ccc(Br)o1` [TCMDC-124350], the “% Inhibition” value is 9.025%.

`N#Cc1c(Cl)cccc1Oc1ccc(S(=O)(=O)NC2CCC(CN3CCC(c4c[nH]c5ccccc45)CC3)CC2)cc1` (stereo not drawn) [TCMDC-140175]: the “% Inhibition” value (% Inhibition) came to 1.176%.

Consider `CSc1nccc(-c2ccc(S(=O)(=O)NC3CCC(CN4CCC(c5c[nH]c6ccccc56)CC4)CC3)s2)n1` (stereo not drawn) [TCMDC-131237], for which, for the setting “% Inhibition”, the “% Inhibition” value is reported as 110.6%.

As to `O=[N+]([O-])c1ccc2ncnc(Nc3ccc(F)c(Cl)c3)c2c1` [TCMDC-123784], the “% Inhibition” value was 0.775%.

As for `Cc1ccccc1C1CCN(C2CCC(NC(=O)c3ccc(-c4ccccc4)s3)CC2)CC1` (stereo not drawn) [TCMDC-134113], the “% Inhibition” value is on record as -48.7%.

`O=C(/C=C/c1cccc(F)c1)NC1CCC(CN2CCC(c3c[nH]c4ccccc34)CC2)CC1` (stereo not drawn) [TCMDC-139698]: the “% Inhibition” value (% Inhibition) is reported as 74.99%.

On to `CCCOc1ccc2ccccc2c1CNCCCCCCNCc1c(OCCC)ccc2ccccc12` [TCMDC-137966], for which the “% Inhibition” value is given as 143.6%.

`CC(C)(C)c1ccc(CN2CCC(NC(=O)c3ccc(-c4cccc(C(F)(F)F)c4)s3)CC2)cc1` [TCMDC-134348]: the “% Inhibition” value worked out at -9.273%.

With `CC1=C(C(=O)Nc2ccccc2)C(c2ccc([N+](=O)[O-])cc2)n2ncc(C(=O)Nc3ccccc3)c2N1` (stereo not drawn) [TCMDC-125283], the “% Inhibition” value stood at 50.23%.

Consider `Cc1cccc(-c2cc3cc(Nc4ccnc5cc(-c6nccs6)ccc45)ccc3[nH]2)c1` [TCMDC-138348], for which the “% Inhibition” value is listed as -37.38%.

Turning to `CSc1nccc(-c2ccc(S(=O)(=O)NC3CCC(CN4CCC(c5c[nH]c6ccccc56)CC4)CC3)s2)n1` (stereo not drawn) [TCMDC-131236], the “% Inhibition” value (% Inhibition) amounted to 106.4%.

Take `CCn1c(-c2nonc2N)nc2cnc(Oc3cccc(NC(=O)c4ccc(OCCN(C(C)C)C(C)C)cc4)c3)cc21` [TCMDC-135777]: the “% Inhibition” value was -15.21%.

For `O=C(/C=C/c1cccc(F)c1)NC1CCC(CN2CCC(c3c[nH]c4ccccc34)CC2)CC1` (stereo not drawn) [TCMDC-139713], the “% Inhibition” value (% Inhibition) was determined as 90.71%.

For `Cc1cc(F)ccc1-c1nc(NCCCNCCc2ccccc2)nc2c1ccc(=O)n2-c1c(F)cccc1F` [TCMDC-141804], the “% Inhibition” value came out at 83.84%.

Take `CCCCCCN1CCCN(Cc2ccc(C(=O)Nc3ccc(CCC)cc3)cc2)CC1` [TCMDC-136424]: the “% Inhibition” value is reported as 9.552%.

Turning to `COc1ccc(NC(=O)Nc2cc(C)nc3ccccc23)cc1Cl` [TCMDC-139820], the “% Inhibition” value is listed as -57.55%.

Consider `Cc1ccnc2nc(C(=O)Nc3cc(C(F)(F)F)ccc3N3CCCCC3)nn12` [TCMDC-124492], for which the “% Inhibition” value worked out at -24.2%.

Consider `COCCNCc1ccc(-c2cccc(CN(C(=O)CCC3CCCC3)C3CCN(Cc4ccccc4)CC3)c2)cc1` [TCMDC-140552], for which the “% Inhibition” value turned out to be 102.7%.

With `Nc1ccc(-c2cnc3[nH]cc(-c4ccc(C(=O)O)cc4)c3c2)cn1` [TCMDC-136383], the “% Inhibition” value was 1.916%.

Regarding `Cc1cccc2[nH]c(-c3cccc(-c4cccc(NC(=O)Nc5cccc(C#N)c5)c4)c3)nc12` [TCMDC-133194], the “% Inhibition” value is -35.1%.

Consider `Cc1cc2[nH]c(-c3ccc(C(=O)NCCCN4CCN(c5cccc(Cl)c5)CC4)s3)nc2cc1Cl` [TCMDC-140031], for which the “% Inhibition” value is -0.02415%.
